A selection: hits, their analogues and other compounds. The true share with any hit is near 19%.
Pf growth 96h: P. falciparum growth inhibition at 96 hours; Potency, µM (top dose mostly 28.7 µM), inactives show at the highest dose activity change, negative = inhibition, actives largely listed as inhibitors; AID 504834; 320,000 compounds, 6.9% hits; P. falciparum luciferase reporter growth, 96 h; further: potency means the concentration at half of the fitted maximal effect; on the % scale 0 is the no-effect control and ±100 the full control effect
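Plates of compound plus infected erythrocytes (2% hematocrit, 0.05% parasitemia final) incubate 96 hours, 37 C, 5% CO2. Detection reagent added; reduced luminescence from the parasites' luciferase reporter flags inhibition.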
Shiga inhibitor: Shiga toxin inhibition. Vero cells, Shiga toxin protein synthesis inhibition reporter. inhibition, % at 38.7 µM. 290,000 compounds, 9.2% hits. AID 2315; in the data active means inhibition mostly above about 28%, no sharp cut-off; inactive means mostly below about 43%; further: 0% is about no effect
Pf growth 48h: P. falciparum growth inhibition at 48 hours (one generation). P. falciparum luciferase growth in erythrocytes, 48 h. Potency, µM (series often up to 28.7 µM), for the others: at the top dose activity change, negative = inhibition, usual class: inhibitors. 310,000 compounds, 5.9% hits; further: potency means the concentration at half of the fitted maximal effect; on the % scale 0 is the no-effect control and ±100 the full control effect
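Parasite viability was followed by luminescence of a genomically integrated firefly luciferase. Cultures held 0.1% parasitemia at 2% hematocrit (final), incubated under 5% CO2 at 37 C.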
CHX counter: counter-screen hit for Shiga toxin inhibitors, cycloheximide; cell reporter, cycloheximide protein synthesis inhibition counterscreen; max response, %; 300,000 compounds, 12% hits; AID 2314; in the data active means max response mostly above about 13%, no sharp cut-off; inactive means mostly below about 14%; further: read at 38.3 µM for the half of the compounds with a filed dose; 0% is about no effect
AMA1-RON2 inh: AMA1-RON2 (P. falciparum) interaction inhibition | Potency, µM (doses to about 58.2 µM), without a hit: at the top dose activity change, negative = inhibition, actives largely listed as inhibitors | 360,000 compounds, 0.2% hits | AlphaScreen AMA1-biotinylated RON2 peptide binding | AID 720542;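 further: potency means the concentration at half of the fitted maximal effect; 0% = vehicle wells and -100% = peptide control; nearly all actives have a fitted effect of over 45% in size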
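AMA1 (3D7) with his tag at 25 nM final met compounds first, then biotinylated RON2 peptide at 25 nM; detection used donor plus acceptor beads, 10 µg/mL apiece, read by AlphaScreen after 30 min at room temperature.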
SARS PLpro yeast: SARS-CoV PLP inhibition in yeast; S. cerevisiae expressing SARS-CoV PLpro, growth rescue; Potency, µM (doses to about 32.9 µM), for inactives: top-dose activity, positive = growth rescue, actives largely listed as activators; 330,000 compounds, 0.19% hits; calls by dose curve; further: potency means the concentration at half of the fitted maximal effect; 0% is about no effect; nearly all actives have a fitted effect of over 55% in size
Starred values were filed as active, the others as inactive; ? = inconclusive; · = not tested or not shown; [ ] = dose if it differs, or a comment. Unless noted, the call rests on the fitted dose curve; in most records, active means well fitted curve in the direction sought with a large enough effect; inconclusive means small, poorly fitted or top-dose-only effect, or another doubt; inactive means no such curve, though single readings can be large; an effect the other way counts as inactive or inconclusive.

SMILES | Pf growth 96h | Shiga inhibitor | Pf growth 48h | CHX counter | AMA1-RON2 inh | SARS PLpro yeast
O=C(CSc1nc2ccsc2c(=O)n1CC1CCC(C(=O)O)CC1)NCCc1ccc(Cl)cc1 (centres undefined) | 7.4µM* | -9 | ? | -1 | -1% | -2%
O=C(CSc1nc(O)cc(=O)n1-c1ccc(Cl)c(Cl)c1)Nc1ccc(Cl)cc1Cl | 2% | -27 | -1% | 1 | -7% | 6%
O=C(NCCc1ccc([N+](=O)[O-])cc1)c1ccccc1 | ? | 61* | ? | 29* | -11% | -1%
O=C(O)Cc1csc(NC(=O)c2ccco2)n1 | · | -2 | 16% | 7 | 5% | 3%
Cc1nn(Cc2ccccc2)c2c1C(c1ccc(Cl)cc1)C(C#N)=C(N)O2 (centres undefined) | 1.2µM* | 1 | ? | 6 | 1% | 12%
COc1ccc(S(=O)(=O)N2CCCCC2)cc1NC(=O)C1CC(=O)N(Cc2ccccc2)C1 (centres undefined) | 12µM* | · | 13µM* | · | 3% | 4%
CCOC(=O)NN1C(=O)c2ccccc2NC1c1ccccc1F (centres undefined) | -24% | -4 | 11% | -7 | 19% | 5%
C=CCCC(=O)N1CCC(n2nccc2NC(=O)CCCc2ccccc2)CC1 | 0% | 20 | 18% | 13* | 0% | -1%
CCN(CC)c1ccc(C(NC(=O)C(C)C)c2ccc3cccnc3c2O)cc1 (centres undefined) | · | · | · | · | -15% | ·
CNC[C@H]1Oc2ccc(NC(=O)Nc3ccccc3)cc2CC(=O)N([C@H](C)CO)C[C@H]1C | · | · | · | · | 7% | -2%
COc1cc(C(=O)N2CCC(NC(=O)C(Cc3ccc(C(C)C)cc3)NC(C)=O)CC2)cc(OC)c1OC (centres undefined) | 10% | -18 | ? | -7 | 0% | -3%
CN(CCO)CCC(=O)NC1(C)CS(=O)(=O)CC1S(=O)(=O)O (centres undefined) | 45% | 1 | -3% | -4 | 6% | 0%
Cc1cc(C)c(S(=O)(=O)N2CCOC2CNC(=O)C(=O)NCc2ccco2)c(C)c1 (centres undefined) | -16% | -16 | -8% | -3 | -6% | 0%
CCc1nc(-c2cc3ccc(C)cc3[nH]c2=O)no1 | ? | 34 | 63% | 17* | -4% | -5%
CCN(CC)CCNC1=NCCn2c1cc1cc(OC)ccc12 | ? | -16 | · | -2 | -11% | -6%
COc1ccc(OCc2cc(C(=O)N3CCCN(C(C)=O)CC3)no2)c(Cl)c1 | 11% | 43* | 8% | 32* | -2% | 1%
O=C(Nc1ccc(F)c(Cl)c1)c1csc(COCCO)n1 | · | · | · | · | -1% | ·
FC(F)(F)c1cnc(C(c2ccccn2)c2ncn[nH]2)c(Cl)c1 (centres undefined) | ? | 20 | 12µM* | -1 | 91% | 1%
O=C(O)CN1C(=O)/C(=C\c2cc(Br)ccc2OCc2ccc(Cl)cc2)SC1=S | 10µM* | 37 | 19% | 7 | -8% | 1%
O=c1c2ccccc2cnn1Cc1ccc(Cl)c(Cl)c1 | -16% | -6 | ? | -6 | -3% | 0%
CN1OC[C@@H]2CN(C(=S)NCCc3ccccc3)[C@H](c3ccc(-n4ccnc4)cc3)C[C@@H]21 | · | · | · | · | -12% | ·
CC(C)Sc1nc2c(c(=O)[nH]c(=O)n2C)n1Cc1ccccc1 | 0% | -3 | -5% | 1 | -15% | 20%
O=c1c([N+](=O)[O-])cc(C(F)(F)F)cn1Cc1c(Cl)cccc1Cl | 112% | -6 | 13% | -1 | -5% | 6%
O=C(N/N=C/c1ccc[nH]1)c1cccnc1 | 173% | -5 | 63% | -1 | 107% | -2%
c1coc(-c2ncc[nH]2)c1 | ? | 38 | 1% | 8 | 28µM* | -16%
SMILES | Pf growth 96h | Shiga inhibitor | Pf growth 48h | CHX counter | AMA1-RON2 inh | SARS PLpro yeast
COc1ccccc1Nc1nc(-c2cccc(N3C(=O)c4ccccc4C3=O)c2)cs1 | 15µM* | -4 | 6% | 1 | -13%[2.32 µM] | ?
COc1cccc(OCCOc2ccccc2OC(C)C)c1 | -42% | -19 | · | -2 | 24% | 3%
CCOC(=O)c1nnn(CC(=O)N2N=C(c3cccc4ccccc34)CC2c2ccccc2)c1C(=O)OCC (centres undefined) | ? | -2 | 9.3µM* | -3 | 9% | 5%
CC(OC(=O)CN1C(=O)C2CC=CCC2C1=O)C(=O)Nc1ccc(F)cc1Cl (centres undefined) | 37% | 22 | 16% | 1 | 13% | 1%
CC(=O)c1ccc(OCc2ncc(C(F)(F)F)cc2Cl)cc1 | 66% | 76* | 20% | 36* | -3% | -2%
CCN(CC)c1ccc(C(=O)OCc2cc(=O)oc3cc(O)ccc23)cc1 | 4.7µM* | -2 | ? | -4 | -10% | -10%
COc1cccc(OCc2cc(C(=O)N3CCC(C(O)C(C)C)CC3)no2)c1 (centres undefined) | ? | 6 | ? | 23 | 0% | 0%
CC1CCCCN1S(=O)(=O)c1ccc(N(C(=O)c2cnccn2)C(C(=O)NC2CCCC2)c2cccs2)cc1 (centres undefined) | ? | -5 | 13µM* | -4 | 6% | 4%
O=C(CN1C(=O)NC(c2ccccc2)(c2ccccc2)C1=O)NCc1ccccc1 | ? | · | -14% | · | 20% | 1%
CC1(C)Cc2nc3scc(NC(=O)c4ccccc4)c3cc2CO1 | 22% | 28 | 6% | 14* | -3% | -1%
O=C(CNC(=O)C1CCCCC1)NCc1ccco1 | 21% | -6 | 7% | -5 | 13% | 0%
O=C(Nc1ccc(Cl)c(S(=O)(=O)N2CCCCC2)c1)C1=COCCO1 | ? | · | 10% | · | -10% | -17%
COc1cc(NC(=O)CN2C(=O)c3ccccc3Sc3ccc(C(=O)N4CCOCC4)cc32)cc(OC)c1OC | ? | 8 | 6.6µM* | -1 | 12% | 5%
CCOC(=O)Cc1ccc(NC(=O)c2ccccc2Br)cc1 | 35% | 37 | 33% | 19* | -1% | -2%
CNCC(=O)N(CC(C)C)c1c(N)n(CC(C)C)c(=O)[nH]c1=O | 37% | 19 | 26% | -3 | 98% | -1%
N#CC1=C(N)N2C(=C(C#N)C1c1ccc(Br)cc1)Nc1ccccc12 (centres undefined) | 9.3µM* | 6 | ? | 7 | 6% | -10%
Cc1ccc(NC(=O)CSCC(=O)Nc2ccccc2N2CCCC2)cc1 | 4% | · | 29% | · | 5% | -4%
Cc1nn(C2CCS(=O)(=O)C2)c(Cl)c1/C=C/C(=O)OCC(=O)Nc1ccccc1OC(F)F (centres undefined) | · | -20 | -21% | -2 | 10% | -4%
CCOC(=O)C1=C(C)N(C)C(=O)NC1c1cc2c(cc1[N+](=O)[O-])OCO2 (centres undefined) | 154% | -18 | 9% | -5 | ? | 5%
O=C(CN1CCCCC1)NC(=O)NC1CCCC1 | 5% | 56* | 56% | 23* | 10% | -2%
CC1(CO)COC(c2ccccc2)=N1 (centres undefined) | 34% | 2 | 18% | -3 | -2% | -1%

Compound activity: PubChem, National Center for Advancing Translational Sciences (NCATS)
